About 79,000 compounds went through this panel and 15% of them were active in at least one assay; those are over-represented in the sample as a whole. Unmarked numbers belong to inactive results. No stated cut-off is given here; in the data, active means growth inhibition above about 70%; inactive means the rest.

A short description of this test: NCI Yeast Anticancer Drug Screen. Data for the mlh1 rad18 strain (AID 175). As to conditions: S. cerevisiae mlh1 rad18 strain growth inhibition; at 50.0 µM; stronger effect = higher value. The method, boiled down: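 Inhibition values reflect reduced growth of mutant yeast versus vehicle-treated controls following compound exposure; the mutations affect DNA damage repair.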
As for `CC1CC(C)(C)OC(c2ccc(Cl)cc2)O1` (stereo not given), the growth inhibition was -9.1%. The value for `Cc1nc(N)sc1C(=O)/C=C\c1ccc2c(c1)OCO2` was 35.4%; that for `N#CCCC(=O)c1ccc[nH]1` was 8.4%; that for `COc1cc(-c2ccc(N=Nc3ccc(N)nc3N)c(OC)c2)ccc1N=Nc1ccc(N)nc1N` was 11.7%. As for `CCC(CC)C(=O)NC(=O)NC`, the growth inhibition was 21%.

As to `CCO/C=N/c1oc(-c2ccccc2)nc1C#N`, the growth inhibition is 1.1%. Take `O=[N+]([O-])c1ccc2nc(Cl)cnc2c1`: the growth inhibition is 38.6%.

As for `NC(=O)C(N)C(N)=NCc1ccccc1` (stereo not given), the growth inhibition was 13.5%. `COC1=CC(=O)N(C(=O)C2CSC(C(CO)NC(=O)c3csc(/C=N/O)n3)=N2)C1` (stereo not given): the growth inhibition is 19.9%.

Turning to `O=C(C1CC=CCC1C(=O)N1CCCCC1)N1CCCCC1` (stereo not given), the growth inhibition is -16.9%.

Regarding `COc1cc(C)c2c(c1)C=C[C@@H]1[C@@H]2CC[C@]2(C)C(=O)CC[C@@H]12`, the growth inhibition is -3.1%.

On to `CCOC(=O)C1=C(N)n2c(s/c(=C/c3ccc(N(C)C)cc3)c2=O)=C(C(=O)OCC)C1c1ccc(N(C)C)cc1` (stereo not given), for which the growth inhibition was -7.3%. The value for `CC(=O)OCC1OC(Sc2nc3ncnc(N)c3[nH]2)C(OC(C)=O)C(OC(C)=O)C1OC(C)=O` (stereo not given) was -3.4%; that for `COc1ccccc1/C=C/C(=O)c1sc(-c2cccnc2)nc1C` was 33.5%; that for `c1ccc2c(c1)n1nnnc1c1nnnn21` was 24.4%. Regarding `CCCCOB(OCCCC)OCCCC`, the growth inhibition was -21.9%. As for `Cc1ccc(-c2ccc(C)cc2)cc1`, the figure is -11.1%; as for `O=C(NC(O)(C(F)(F)F)C(F)(F)F)c1ccccc1`, -6.95%; as for `COC(=O)CCCC(NC(=O)c1ccc([N+](=O)[O-])cc1)C(=O)OC` (stereo not given), 14.9%.

In the case of `N#Cc1cnc(SCC(=O)O)nc1N`, the growth inhibition is -13.4%. As to `Nc1ncnc2c1ncn2-c1ccccc1Cl`, the growth inhibition was 3.1%. As for `CN(C)CCCNc1cc[n+](C)c2cccc([N+](=O)[O-])c12`, the figure is 27.3%; as for `O=C(O)c1ccc([N+](=O)[O-])cc1OCc1ccccc1`, 3.95%. The value for `NC(=O)CCC(NS(=O)(=O)c1ccc(NC(=O)c2ccccc2)cc1)C(=O)O` (stereo not given) was -1.95%. For the compound `COc1ccc(NC(=O)CCC(=O)CC(=O)c2ccc(C)cc2)cc1`, the growth inhibition was 36.2%. The value for `COc1cc(C(=O)Nc2c3ccccc3nc3ccccc23)cc(OC)c1OC` was -14.6%; that for `NNc1nc2ccccc2[nH]1` was 8.85%; that for `CCOC(=N)CC(=O)Nc1ccccc1CC` was 20.9%. As for `CCOC(=O)C(C)C(=O)NCc1ccccc1` (stereo not given), the figure is 11.3%; as for `O=C(Nc1cccc2ccccc12)OCC1CC1`, -4.4%. Take `O=C=Nc1ccc(Cc2ccc(N=C=O)cc2)cc1` (tested in a mixture with another compound): the growth inhibition is 14.3%. In the case of `Cc1cccc(NC(=O)NC(O)C(Cl)(Cl)Cl)c1` (stereo not given), the growth inhibition is 0.95%. The value for `Brc1ccc(Br)nc1` was -12.9%; that for `CCCCCCCCCCCCc1c2ccccc2cc2ccccc12` was 9.5%.

Turning to `CCN(CC)c1ccccc1S(=O)(=O)O`, the growth inhibition is -6.35%. As for `c1cc2nc(c1)CSCCCCCCCCSC2`, the figure is 36%.

As to `CC=C/C=C/[C@@H]1O[C@](O)([C@H](CC)C(=O)NC/C=C/C=C(\C)[C@@H](OC)[C@@H](C)[C@@H]2O[C@H](/C=C/C=C/C=C(\C)C(=O)c3c(O)cc[nH]c3=O)[C@H](O)[C@@H]2O)[C@H](O)[C@H](O)C1(C)C`, the growth inhibition was 15.6%. The value for `CC(=O)c1ccco1` was 13.1%. As for `N#CCCC(CCC#N)(CCC(CCC#N)(CCC#N)[N+](=O)[O-])[N+](=O)[O-]`, the figure is 6.3%; as for `O=C1NC(c2cccc3ccccc23)Nc2ccccc21` (stereo not given), 0.8%.
